Experimental data taken from PubChem BioAssay (NCI).
The panel holds about 83,000 compounds, 20% with a hit somewhere; the sample as a whole holds those more often.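 Percent growth is the endpoint: 0 to 100 indicates growth inhibition (40 means 60% inhibition), 0 means no net growth, and negative values indicate cell death.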 Values without a mark were called inactive. Calls of active or inactive are those of the source. How the source made its calls: active means growth percent below 10; inactive means the rest.

Tested on: HL-60(TB) leukemia
Test: NCI-60 one-dose screen, 48 h (100 = growth as untreated, 0 = no growth, -100 = all killed)
Conditions: 10 µM unless noted

| Compound | growth |
| --- | --- |
| Cc1ccc(Nc2ccc(O)c3c2C(=O)c2c(O)ccc(Nc4ccc(C)cc4)c2C3=O)cc1 | 108% |
| CCCN=C(N)c1ccc(NC(=O)c2ccc(C(=O)Nc3ccc(C(N)=NCCC)cc3)cc2)cc1 | 77% |
| N#Cc1nnn(-c2ccc(S(N)(=O)=O)cc2)c1NC(=O)CCl | 77.5% |
| O=C1CS/C(=N\Nc2cc(=O)[nH]c3ccccc23)N1c1ccccc1 | 96.2% |
| c1ccc(CCc2ccccc2-c2cc(-c3ccccc3)on2)cc1 | 76.2% |
| CC(C)=CCC[C@](C)(O)[C@H]1CC[C@]2(C)[C@@H]1CC[C@@H]1[C@@]3(C)CC[C@H](OC(=O)CCC(=O)O)C(C)(C)[C@@H]3CC[C@]12C | 4.34% [100 µM] (active) |
| CCc1ccc(-c2ccc(=O)n(-c3ccc(S(N)(=O)=O)cc3)n2)cc1 | -4.27% (active) |
| C/C(=C(/c1ccccc1)c1ccc(OCC(O)CN2CCOCC2)cc1)c1ccccc1 (stereo not given) | 60.7% |
| CCN1C(=S)N(CC)C2C1NC(=S)N2/N=C/C=C/c1ccccc1OC (stereo not given) | -46.4% (active) |
| O=C(NCO)c1ccccc1 | 94.4% |
| Cc1ccc(Oc2nc3ccccc3cc2-c2nnc(Cn3c(COc4ccccc4)nc4ccccc43)o2)cc1 | -18.2% (active) |
| N#Cc1ccc(N2Cc3cc(Cl)ccc3OC3=C2C(=O)N(Cc2ccc(F)cc2)C3=O)cc1 | -57.9% (active) |
| COc1ccc(/C=C/c2nc(Nc3ccc(S(=O)(=O)Nc4nc(C)cc(C)n4)cc3)c3ccccc3n2)cc1 | 73.6% |
| CCN1C(=O)N(CC)C2C1NN=c1s/c(=C\c3cc4ccccc4[nH]3)c(=O)n12 (stereo not given) | -62% (active) |
| Cc1nn(-c2ccccc2)c2c1N=c1s/c(=C\c3ccc(C(F)(F)F)cc3)c(=O)n1CN2 | 91.2% |
| COC(=O)[C@H](Cc1cn(C)cn1)NC(=O)[C@@H](NC(=O)Nc1cc(C(F)(F)F)cc(C(F)(F)F)c1)C(C)(C)C | -56.2% [100 µM] (active) |
| CCCCCCCCCCCCCCCCCC1=NC(C)(CO)CO1 (stereo not given) | 87.2% |
| Cc1c([C@H](C(Cl)Cl)[C@H](O)[C@H]2C[C@H](C)C(=O)O2)ccc2c1C(=O)[C@H]1[C@H]2C[C@@H](Br)[C@@]23O[C@@H](CO[C@H]2O)CC13C (stereo not given in full) | -16.4% (active) |
| O=C1NC(=O)c2c1c1c3ccccc3[nH]c1c1oc3ccc(F)cc3c21 | 99.5% |
| O=C(C[C@]1(O)C(=O)Nc2ccc(Br)cc21)c1ccco1 | 107% |

| Compound | growth |
| --- | --- |
| C/C(Cc1ccc(Cl)cc1)=C(\c1ccc(OCCN2CCCCCC2)cc1)c1ccc(OC(=O)c2ccccc2)cc1 | 23.1% |
| CN(C)CC1CCCCCC(CN(C)C)C1=O (stereo not given) | 26% |
| COC(=O)c1cccnc1 | 102% |
| O=c1cc(SCc2ccccc2)nc[nH]1 | 82.3% |
| CCCCCCCCN(CCCCCCCC)C(=O)CCl | 105% |
| c1ccc(C2=Nc3ccccc3SC2)cc1 | 107% |
| COc1cc(NC(C)CCCN)c2ncccc2c1Sc1ccc(Cl)cc1 (stereo not given) | 81.3% |
| Fc1ccc2[nH]cc(-c3nc(-c4c[nH]c5c(Cl)nccc45)cs3)c2c1 | 35.4% |
| OC(c1cccc(C(F)(F)F)c1)c1cnccc1NC1CCCCC1 (stereo not given) | 45.3% |
| Cc1ccc(S(=O)(=O)NC(CCC(=O)Nc2ccccc2)C(=O)Nc2ccccc2)cc1 (stereo not given) | -2.4% (active) |
| Cc1c(NC(=O)OC[C@@H]2COCCN2)cn2ncnc(Nc3ccc4c(cnn4Cc4cccc(F)c4)c3)c12 | -25.6% (active) |
| CCCCc1ccc(NC(=O)N(CCCl)N=O)cc1 | 98.8% |
| COc1ccc(/C=C2\NC(=O)NC2=O)cc1O | 102% |
| O=C1/C(=C\c2ccccn2)c2ccccc2N1c1c(Cl)cccc1Cl | 1.39% (active) |
| CC(C)=CC/C=C(/C)[C@H]1CC[C@]2(C)[C@@H]1CC[C@@H]1[C@@]3(C)CCCNC(C)(C)[C@@H]3CC[C@]12C | -35.8% [100 µM] (active) |
| O=C1c2cc3c(cc2-c2c1c1ccc(F)cc1c(=O)n2C[C@H](O)[C@@H](O)[C@H](O)CO)OCO3 | -3.71% (active) |
| Cc1cc(C)c2c(Nc3ncnc4c3sc3nc(C)cc(C)c34)n[nH]c2n1 | 99% |
| COc1ccc(CNC(=O)c2c(C)n([O-])c3ccc(OC)cc3[n+]2=O)cc1 | 92.5% |
| COCCn1cc(-c2csc(-c3c[nH]c4ccc(F)cc34)n2)c2cccnc21 | 13.9% |
| FC(F)(F)c1cccc(-c2cn3c(ccc4ccccc43)n2)c1 | 114% |
